# Experimental data as given in PubChem BioAssay AID651916 (Vanderbilt Specialized Chemistry Center, 2012).
# Active and inactive are the calls of the source. How the calls were made is not given here.
# Target: Histone deacetylase 3 (Homo sapiens) (UniProt O15379)
# Experiment: HDAC3 deacetylase inhibition, profiling panel, selectivity assay for E-cadherin restoration project, biochemical, human (AID 651916)
# Conditions: recombinant HDAC3, fluorogenic peptide substrate, % enzyme activity; series mostly up to 10 µM
# Chain of Histone deacetylase 3 (Homo sapiens) (O15379 whole entry, looked up): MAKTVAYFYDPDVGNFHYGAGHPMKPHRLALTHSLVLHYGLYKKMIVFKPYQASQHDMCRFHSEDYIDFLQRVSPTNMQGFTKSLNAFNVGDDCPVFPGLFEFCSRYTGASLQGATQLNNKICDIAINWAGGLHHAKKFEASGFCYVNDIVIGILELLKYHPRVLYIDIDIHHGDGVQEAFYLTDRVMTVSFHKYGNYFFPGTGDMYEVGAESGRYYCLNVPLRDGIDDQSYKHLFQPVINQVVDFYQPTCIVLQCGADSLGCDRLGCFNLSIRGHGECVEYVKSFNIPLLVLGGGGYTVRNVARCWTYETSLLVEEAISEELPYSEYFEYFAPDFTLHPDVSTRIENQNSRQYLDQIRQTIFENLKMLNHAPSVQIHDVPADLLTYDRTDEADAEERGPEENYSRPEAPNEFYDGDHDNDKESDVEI
smiles,measurement,value
O=C(NCCCNC(=O)c1ccc[nH]c1=O)c1cc(-c2ccccc2)on1,outcome,inactive
